# Measured values: PubChem BioAssay (NCI)
# The panel holds about 83,000 compounds, 20% with a hit somewhere; the sample as a whole holds those more often.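 Negative percent growth values reflect cell death: -40 means 40% of the cells present at the start died, and -100 means all died.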 Calls of active or inactive are those of the source. The calls were made as follows: active = growth percent below 10; inactive = the rest.
# System: SNB-75 CNS
# Test: NCI-60 one-dose screen, 48 h (100 = growth as untreated, 0 = no growth, -100 = all killed)
# Conditions: 10 µM unless noted
row,Structure (SMILES),growth
1,CCOC(=O)n1cc(-c2nonc2-c2cn(C)c3ccccc23)c2ccccc21,16.3% (inactive)
2,Cc1cc(C)cc(Nc2ccc([N+](=O)[O-])c(NCCN3CCOCC3)n2)c1,31.3% (inactive)
3,COc1ccccc1-n1c(-c2cc(O)ccc2C)cn2c3c(=O)[nH]c(=O)n(C)c3nc12,-32% (active)
4,O=c1oc2c(cnc3ccccc32)cc1-c1cccs1,92% (inactive)
5,CCCCCCCCCCCCCCCCCCOc1ccccc1CC(=O)OCC[N+]1(C)CCOCC1,19.7% (inactive)
6,COc1cc(C#Cc2ccc(=O)oc2C#Cc2ccccc2)cc(OC)c1OC,77.1% (inactive)
7,CCC(C)Nc1ccc(NC(C)CC)cc1 (stereo not given),83.2% (inactive)
8,C#CCn1cnc2c(Nc3cccc(NC(=O)CCl)c3)ncnc21,33.2% (inactive)
9,CC[C@H](CC[C@@H](C)[C@H]1CC[C@H]2[C@@H]3CC[C@@H]4CC(=O)/C(=C\c5ccncc5)C[C@]4(C)[C@H]3CC[C@]12C)C(C)C,99.4% (inactive)
10,COc1ccc2nc3ccccc3c(NCc3ccc(F)cc3)c2c1,23.8% (inactive)
11,COc1ccc(Cl)cc1Nc1nc(C(F)(F)F)ccc1C(=O)N/N=C/c1ccccc1Cl,50% (inactive)

# System: SNB-19 CNS
# Test: as above
# Conditions: 10 µM unless noted
row,Structure (SMILES),growth
1,CC(=O)N/C(=C1/OC(C(O)C(O)C(O)CO)CN1C)[P+](c1ccccc1)(c1ccccc1)c1ccccc1 (stereo not given),91.2% (inactive)
2,COc1ccc(/C=C/C(=O)c2ccc(Nc3nc(Nc4ccc(F)cc4)nc(Nc4ccc(Cl)cc4)n3)cc2)cc1,115% (inactive)
3,COc1ccc(C2=NN(C(=O)c3cc(OC)c(OC)c(OC)c3)C(c3ccc(N(C)C)cc3)C2)cc1 (stereo not given),37.6% (inactive)
4,O=C1NC(=C(Cl)Cl)/C(=N/S(=O)(=O)NCCc2c[nH]c3ccccc23)N1,53.9% (inactive)
5,COc1ccc(C/C(C)=C(\c2ccc(O)cc2)c2ccc(OCCN3CCCC3)cc2)cc1,103% (inactive)
6,CCOC(=O)NN1CC(O)=C(c2nc(-c3ccc(Br)cc3)cs2)C1=N,98.7% (inactive)
7,COC(=O)/C(CCC=C(C)C)=C1\[C@@H](OC(C)=O)C[C@@]2(C)[C@H]1CC(=O)[C@H]1[C@@]3(C)CCC(N4CCCC4)[C@@H](C)[C@@H]3CC[C@@]12C (stereo not given in full),107% (inactive)
8,Nc1c(C(=O)Nc2ccccn2)sc2nc3c(cc12)C(O)CCC3 (stereo not given),20.9% (inactive)
9,COc1ccc2nc3cc(Cl)ccc3c(NCCN)c2c1,7.75% (active)
10,Cc1cc2nc3c4ccccc4n(CCN(C)C)c3nc2cc1C,26% (inactive)
11,Cc1ccc(C)n1/C=C/n1c(C)ccc1C,98.4% (inactive)
12,Cc1c2ccccc2nc2c1ccc1cccnc12,88.8% (inactive)
13,CN1CCN(Cc2ccc(NC(=O)c3cncc(C#Cc4cncc5ncccc45)c3)cc2C(F)(F)F)CC1,46.7% (inactive)
14,CCNC(=O)Oc1ccc(/C(=C(/C)Cc2ccc(OC)cc2)c2ccc(OCCN3CCCCCC3)cc2)cc1,82.7% (inactive)
15,NC(CSC(c1ccccc1)(c1ccccc1)c1ccc2c(c1)OCO2)C(=O)O (stereo not given),37.7% (inactive)
16,Cn1ccnc1C(=O)/C=C/c1ccc(C(=O)Nc2ccc(F)cc2)cc1,24.4% (inactive)
17,C=CCn1c(SCC(=O)Nc2ccc(C(=O)/C=C/c3ccc(OC)cc3)cc2)nnc1-c1ccccc1,83.9% (inactive)
18,COc1ccccc1NC(=O)c1ccc(/C=C/C(=O)c2nccn2C)cc1,-84.3% (active)
19,CCC/C(=N\NC(N)=O)C(OC)OC,102% (inactive)
20,O=C1c2cccnc2C(=O)c2c1c(C(=O)OCCCN1CCCCC1)c1ccccn21,-38.2% (active)

row,Structure (SMILES),growth
1,O=C1CC2C=CCN2C=C1NC(=O)C1CCCCC1 (stereo not given),111% (inactive)
2,O=C(Nc1ccccc1)c1sc(-c2ccccc2)cc1O,101% (inactive)
3,O=C1/C(=C/c2cccc([N+](=O)[O-])c2)COc2ccc(O)cc21,72.2% (inactive)
4,COc1cc2c3c(c1O)-c1ccccc1[C@@H]1OC(=O)N(CC2)[C@H]31,104% (inactive)
5,COC(c1ccc2ccccc2c1)C(C)C(F)F (stereo not given),101% (inactive)
6,Nc1ncnc2c1c(-c1ccc(Oc3ccccc3)cc1)nn2CC1SSCC1O (stereo not given),45.5% (inactive)
7,C/C(=C(\c1ccc(OCCN2CCCCCC2)cc1)c1ccc(OC(=O)Cc2ccccc2)cc1)c1ccc(Cl)cc1,63.1% (inactive)
8,Cc1cc2oc(=O)cc(CP(=O)(O)O)c2cc1O,93.6% (inactive)
9,CCOC(=O)n1cc(-c2nonc2-c2cn(C)c3ccccc23)c2ccccc21,35.3% (inactive)
10,Cc1cc(C)cc(Nc2ccc([N+](=O)[O-])c(NCCN3CCOCC3)n2)c1,43.9% (inactive)
11,COc1ccccc1-n1c(-c2cc(O)ccc2C)cn2c3c(=O)[nH]c(=O)n(C)c3nc12,82.1% (inactive)
12,O=c1oc2c(cnc3ccccc32)cc1-c1cccs1,101% (inactive)
13,CCCCCCCCCCCCCCCCCCOc1ccccc1CC(=O)OCC[N+]1(C)CCOCC1,54.4% (inactive)
14,COc1cc(C#Cc2ccc(=O)oc2C#Cc2ccccc2)cc(OC)c1OC,92.9% (inactive)
15,CCC(C)Nc1ccc(NC(C)CC)cc1 (stereo not given),101% (inactive)
16,C#CCn1cnc2c(Nc3cccc(NC(=O)CCl)c3)ncnc21,58.7% (inactive)
17,CC[C@H](CC[C@@H](C)[C@H]1CC[C@H]2[C@@H]3CC[C@@H]4CC(=O)/C(=C\c5ccncc5)C[C@]4(C)[C@H]3CC[C@]12C)C(C)C,99.2% (inactive)
18,COc1ccc2nc3ccccc3c(NCc3ccc(F)cc3)c2c1,17.7% (inactive)
19,COc1ccc(Cl)cc1Nc1nc(C(F)(F)F)ccc1C(=O)N/N=C/c1ccccc1Cl,9.47% (active)
